Only a selection was taken, and the strongest signals are over-represented in it overall.
tested on: Neu5Ac(a2-6)Gal(b1-4)GlcNAc(b1-3)Gal(b1-4)GlcNAc; assay: glycan array binding signal (z-score within array); higher = stronger binding; details: glycan notation: IUPAC condensed, linker removed
How it was run: (§1)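 The binding signal is a Z-score computed within each array. Data were drawn from 3228 arrays in the Consortium for Functional Glycomics database, restricted to those with a known protein sequence. Scores were averaged over arrays of the same protein sequence at different concentrations or buffers, and over linkers, and negative values can be taken as non-binding.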

Sequence of CHI3L1 (Homo sapiens), P36222 (P36222 whole entry): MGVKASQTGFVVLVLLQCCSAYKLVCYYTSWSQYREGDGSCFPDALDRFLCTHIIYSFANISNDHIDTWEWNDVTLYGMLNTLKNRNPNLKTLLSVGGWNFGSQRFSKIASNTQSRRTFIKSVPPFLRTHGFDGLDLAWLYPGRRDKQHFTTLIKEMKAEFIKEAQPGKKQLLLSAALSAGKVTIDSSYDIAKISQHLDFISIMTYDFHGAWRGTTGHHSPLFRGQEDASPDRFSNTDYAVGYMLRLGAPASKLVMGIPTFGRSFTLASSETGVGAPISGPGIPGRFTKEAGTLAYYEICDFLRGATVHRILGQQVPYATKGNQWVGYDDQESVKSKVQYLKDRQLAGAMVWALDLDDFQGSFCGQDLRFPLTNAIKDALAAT
Sequence of Aggrecan (Rattus norvegicus), NP_071526 (chain, as listed by the source): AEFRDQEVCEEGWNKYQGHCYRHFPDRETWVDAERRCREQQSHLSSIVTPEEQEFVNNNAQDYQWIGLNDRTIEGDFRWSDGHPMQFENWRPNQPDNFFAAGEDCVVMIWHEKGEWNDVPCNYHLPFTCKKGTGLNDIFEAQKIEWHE
Sequence of PILRa (Mus musculus), Q2YSF3 (Q2YSF3 entry or part of it): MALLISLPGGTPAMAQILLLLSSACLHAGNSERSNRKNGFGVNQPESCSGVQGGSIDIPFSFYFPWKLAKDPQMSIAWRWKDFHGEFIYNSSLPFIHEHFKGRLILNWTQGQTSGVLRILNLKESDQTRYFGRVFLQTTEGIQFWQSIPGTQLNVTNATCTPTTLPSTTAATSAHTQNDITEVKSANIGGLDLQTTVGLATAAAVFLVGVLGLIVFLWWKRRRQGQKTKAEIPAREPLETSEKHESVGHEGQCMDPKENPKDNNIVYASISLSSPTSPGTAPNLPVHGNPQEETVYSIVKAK
Sequence of Avaren (Actinomycete K97) (chain, as listed by the source): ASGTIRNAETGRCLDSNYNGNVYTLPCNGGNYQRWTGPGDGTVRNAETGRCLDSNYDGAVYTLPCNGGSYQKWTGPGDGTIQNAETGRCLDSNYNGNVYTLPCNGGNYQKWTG
Sequence of C3b (Homo sapiens), P01024 (P01024 23-667): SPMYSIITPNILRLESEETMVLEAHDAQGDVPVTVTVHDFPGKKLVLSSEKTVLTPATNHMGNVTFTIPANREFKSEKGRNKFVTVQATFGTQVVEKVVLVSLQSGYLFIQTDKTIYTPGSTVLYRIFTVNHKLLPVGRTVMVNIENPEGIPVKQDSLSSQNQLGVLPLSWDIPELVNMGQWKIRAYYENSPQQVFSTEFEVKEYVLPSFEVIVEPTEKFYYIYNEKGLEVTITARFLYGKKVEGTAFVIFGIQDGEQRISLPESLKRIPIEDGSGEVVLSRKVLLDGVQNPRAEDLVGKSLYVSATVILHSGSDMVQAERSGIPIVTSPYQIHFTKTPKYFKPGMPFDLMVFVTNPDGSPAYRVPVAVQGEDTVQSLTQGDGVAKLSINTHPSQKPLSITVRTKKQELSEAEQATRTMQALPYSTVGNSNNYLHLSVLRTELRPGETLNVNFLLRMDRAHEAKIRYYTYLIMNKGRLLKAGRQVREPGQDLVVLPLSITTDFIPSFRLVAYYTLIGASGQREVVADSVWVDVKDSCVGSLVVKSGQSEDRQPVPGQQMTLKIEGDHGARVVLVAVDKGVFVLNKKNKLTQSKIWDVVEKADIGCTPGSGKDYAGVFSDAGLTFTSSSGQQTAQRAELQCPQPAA

Row | Substance | glycan array binding signal (z-score)
1 | Aggrecan (Rattus norvegicus), NP_071526 | -0.113
2 | HARE (Homo sapiens), Q8WWQ8 | -0.057
3 | CHI3L1 (Homo sapiens), P36222 | -0.105

tested on: Neu5Ac(a2-6)Gal(b1-4)GlcNAc6S; assay: as above; details: glycan notation: IUPAC condensed, linker removed
How it was run: as §1

Row | Substance | glycan array binding signal (z-score)
4 | PILRa (Mus musculus), Q2YSF3 | 1.51
5 | Avaren (Actinomycete K97) | -0.14
6 | C3b (Homo sapiens), P01024 | 0.107
7 | CHI3L1 (Homo sapiens), P36222 | -0.139

From the supplement of paper PMC8728848
